# PubChem BioAssay (NCATS)
# Some of the results follow. Entries that show only a call come without a potency. Inconclusive results are not listed. Active and inactive are the calls of the source. Calls come from the whole dose curve; as a rule, active = well fitted inhibition curve with a large enough effect; inconclusive = small, poorly fitted or top-dose-only effect, or effect the other way; inactive = no such curve, though single readings can be large or run the other way.
# Assay: qHTS Assay for Inhibitors of Fructose-1,6-bisphosphate Aldolase from Giardia Lamblia: Giardia lamblia growth inhibition (AID 2785);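 note: trophozoites exposed to compound for 48 h at 37 °C; nearly all actives have a fitted effect of over 70% in size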
# Details: Giardia lamblia trophozoite growth inhibition; series mostly up to 57.5 µM
# Excerpt: NIH Chemical Genomics Center [NCGC]
# NIH Molecular Libraries Probe Production centers Network [MLPCN]
# Assay Provider: Osnat Herzberg, University of Maryland
# The objective of this project is to obtain compounds that inhibit Giardia lamblia growth. G. lamblia is a human pathogen which afflicts impoverished nations; it is the most common cause of outbreaks of diarrhea in the United States. During the course of our study of potential drug targets in Giardia, we have identified the Class II (Zn2+ functions in electrophilic catalysis) fructose-1,6-bisphosphate aldolase (FBPA) as an excellent candidate for drug targeting. FBPA is a key glycolytic pathway enzyme, essential for G. lamblia survival. The human FBPA belongs to the Class I aldolases, which have a different substrate binding site structure and a radically different catalytic mechanism (employing a lysine-Schiff base intermediate). Therefore, affinity-based or mechanism-based inhibitors of the Giardia FBPA are expected not to interfere with the catalytic function of the human FBPA.
# A glyceraldehyde-3-phosphate dehydrogenase/triose phosphate isomerase/NAD/arsenate coupled assay was adapted to the 1536-well HTP format for use in the primary screen. This was done by coupling it to a diaphorase/resazurin/resorufin reaction that can be monitored by fluorescence (excitation, 544 nm; emission, 590 nm). Compounds identified in this screen will be further evaluated by coupling the glycerol-3-phosphate/triose phosphate isomerase/NADH assay to a phenazine methosulfate/tetranitroblue tetrazolium color reaction. False positives due to the dehydrogenases and diaphorase inhibition will be eliminated, and selectivity assay will triage inhibitors of mammalian triose phosphate isomerase and the Class I FBPA. G. lamblia FBPA inhibitors identified by the in vitro analyses will be examined for growth inhibition of Giardia trophozoites, and for cytotoxicity in human cells.
# This assay addresses whether hits in the primary screen can inhibit growth of giardia lamblia trophozoites.
# Trophozoites of the G. lamblia isolate WB (33) were grown at pH 7.0 in modified TYI-S-33 medium. Detachment of trophozoites for preparation of inocula was achieved by chilling the cultures on ice for 20 min.
# 2uL/well media was dispensed per well into 1536-well white solid-bottom plates using a Multidrop Combi dispenser (Thermo Scientific). Subsequently, 23 nL/well compound solutions or DMSO controls were dispensed to the assay plates containing media via a pintool workstation (Kalypsys, San Diego) to avoid the potential contamination to the compound source plates. Unless otherwise noted, Giardia trophozoids suspended in media were dispensed as 100 cells/well in 4uL volumes. The plates were covered with plastic low-evaporation lids, individually sealed in Type A Bio-Bags and incubated at 37C for 48 hours. Following incubation, 4uL/well of ATPlite reagent was dispensed with a Multidrop Combi dispenser. The assay plates were briefly centrifuged at 1000 RPM and luminescence signal was detected on a ViewLux plate reader (PerkinElmer) after 20 min incubation at room temperature.
# Keywords: Fructose-bisphosphate aldolase, FBPA , Giardia lamblia , Giardia, HTS, Inhibitors
# Potency is the fitted concentration of half-maximal effect.
Structure (SMILES),Potency,"activity change, negative = inhibition"
O=[N+]([O-])c1cc([N+](=O)[O-])c2cccnc2c1O,inactive,
Cc1cccc(-c2nnc(SCC(=O)O)n2Cc2ccccc2)c1,,6.79% [at 10.4 µM] (inactive)
O=S(=O)(c1ccc(NC(=S)NN=C(C2CC2)C2CC2)cc1)N1CCOCC1,,-9.73% [at 10.4 µM] (inactive)
COC(=O)CC1=NN(c2nc(C)cc(C)n2)C(=O)C1,inactive,
Cc1nnc(N/N=C/c2ccccn2)[nH]c1=O,25.1 µM (active),
Cc1cc(C)nc(N/N=C/c2ccc([N+](=O)[O-])o2)n1,3.16 µM (active),
C=CCNC(=S)/N=c1/ccccn1Cc1ccccc1,,3.99% [at 10.4 µM] (inactive)
COc1ccc(Cl)cc1C(=O)NNC(=O)c1nc2nc(C)cc(C)n2n1,inactive,
COCCN(C(=S)Nc1ccccc1OC)C1CCN(C(C)C)CC1,inactive,
O=C(Nc1nnc(-c2ccco2)o1)c1ccc(S(=O)(=O)N2CCOCC2)cc1,,7.93% [at 10.4 µM] (inactive)
Cc1cccc(C)c1OCCN1CCOCC1,,14.9% [at 10.4 µM] (inactive)
CN1CCN(CCCCOc2ccccc2-c2ccccc2)CC1,inactive,
Cc1cc(C)n(-c2ccc(Cl)c(C(=O)O)n2)n1,inactive,
Cc1ccc(OCCCCc2c(C)n[nH]c2C)cc1,,7.15% [at 10.4 µM] (inactive)
COc1ccc(CN2CCN(Cc3ccc(OC)c(OC)c3OC)CC2)cc1,,6.68% [at 10.4 µM] (inactive)
COc1ccccc1CN1CCN(Cc2cc(OC)c(OC)cc2OC)CC1,inactive,
COc1ccc(C(=O)NC(=S)N2CCCCC2c2cccnc2)cc1OC (stereo not given),inactive,
CN1CCCc2cc(C#N)c(=O)[nH]c21,inactive,
Cc1csc(NC(=O)CN2CCCCCC2)n1,,1.38% [at 10.4 µM] (inactive)
O=c1nc(N/N=C/c2ccco2)cn[nH]1,inactive,

Structure (SMILES),Potency,"activity change, negative = inhibition"
CSc1n[nH]c(=S)n1N,inactive,
CN1C(=O)/C(=C\c2ccc(-c3ccccc3)o2)SC1=S,inactive,
O=C(CN1C(=O)COc2ccccc21)Nc1ccc(F)cc1,inactive,
Cn1nnc(NC(=S)NC(=O)c2ccccc2)n1,inactive,
Cc1cnc(NC(=O)c2ccccn2)s1,,-23.9% [at 10.4 µM] (inactive)
Cn1c(=O)[nH]c(=O)c2c1[nH]c(=S)n2Cc1ccccc1,,4.88% [at 10.4 µM] (inactive)
CNC(=S)N/N=C/c1ccc(N2CCOCC2)s1,,-8.92% [at 10.4 µM] (inactive)
COc1ccc(OC)c(Nc2nc(-c3ccc(O)c(O)c3)cs2)c1,,-10.8% [at 10.4 µM] (inactive)
COc1ccc(N=Nc2c(-c3ccc(OC)cc3)[nH]oc2=O)cc1,inactive,
O=C1CCCN1CCCNC(=S)Nc1ccc(F)c(Cl)c1,inactive,
CCN(CC(=O)NC(=O)NCc1ccccc1)Cc1nc2ccccc2c(=O)[nH]1,inactive,
CCN(CC(=O)Nc1ccc(S(=O)(=O)N2CCCC2)cc1)CC(=O)Nc1cccc(OC)c1,inactive,
Cc1nc(N2CCOCC2)sc1C(=O)NN,inactive,
C=C(C)CNC(=S)N/N=C/c1ccccc1OCC(=O)O,inactive,
Clc1cccc(CN2COc3c(cc(Cl)c4cccnc34)C2)c1,inactive,
O=C(Nc1ccccc1Cl)O/N=C(/c1ccccc1)c1ccccn1,22.4 µM (active),
CC(C)(c1ccccc1)c1ccc(OCCN2CCCC2)cc1,inactive,
CC(=O)NC1CCN(CC(=O)Nc2nccs2)CC1,,-10.3% [at 10.4 µM] (inactive)
Cc1nc2ccc(NC(=S)N3CCC(C)CC3)cc2nc1C,inactive,
Cc1cc(C)c2c(=O)[nH]c(SCC(=O)Nc3ccc(Br)cc3)nc2n1,inactive,
